Shown are actives, neighbours in structure and some others; about 3.1% of the full set was active somewhere.
Rin1 Abl inh: blocks binding of human Rin1 to Abl; P00519+Q13671; TR-FRET Rin1/Abl binding, biochemical; inhibition, % at 7.35 µM; 360,000 tested, 0.4% active; AID 588664; in the data active = inhibition above about 5%, passing the limit was not always enough
eLon inh: inhibitors of E. coli Lon protease; 360,000 tested, 0.42% active; AID 602123; inhibition, % at 7.94 µM; purified E. coli Lon protease, fluorescence polarization; in the data active = inhibition above about 13%, passing the limit was not always enough
Target sequence (P0A9M0 whole entry, looked up): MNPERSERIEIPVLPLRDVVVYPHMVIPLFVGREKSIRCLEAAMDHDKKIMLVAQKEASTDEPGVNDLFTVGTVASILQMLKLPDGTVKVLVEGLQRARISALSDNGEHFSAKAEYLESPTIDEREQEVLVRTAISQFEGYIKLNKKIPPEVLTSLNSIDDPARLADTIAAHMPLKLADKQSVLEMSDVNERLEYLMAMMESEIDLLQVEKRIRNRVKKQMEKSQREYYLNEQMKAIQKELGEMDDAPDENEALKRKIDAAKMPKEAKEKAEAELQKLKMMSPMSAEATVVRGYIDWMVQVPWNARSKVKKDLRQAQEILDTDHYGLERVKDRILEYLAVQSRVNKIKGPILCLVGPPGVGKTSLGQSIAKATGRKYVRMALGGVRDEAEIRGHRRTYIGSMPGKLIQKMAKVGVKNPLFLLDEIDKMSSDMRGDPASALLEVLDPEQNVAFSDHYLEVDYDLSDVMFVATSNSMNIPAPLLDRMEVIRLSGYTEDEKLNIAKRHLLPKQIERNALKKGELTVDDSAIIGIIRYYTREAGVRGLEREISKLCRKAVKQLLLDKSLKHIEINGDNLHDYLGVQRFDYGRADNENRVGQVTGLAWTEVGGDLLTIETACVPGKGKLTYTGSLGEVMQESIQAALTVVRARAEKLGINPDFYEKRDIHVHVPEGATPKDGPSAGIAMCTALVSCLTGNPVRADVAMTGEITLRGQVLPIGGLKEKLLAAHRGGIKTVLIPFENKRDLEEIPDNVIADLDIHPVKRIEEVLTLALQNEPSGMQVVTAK
PAFAH1B2 inh: blocks human PAF acetylhydrolase 1b catalytic subunit 2. P68402. recombinant PAFAH1B2, FP-rhodamine activity probe, fluorescence polarization. inhibition, % at 3.39 µM. 340,000 tested, 1.2% active. AID 492953;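 active = inhibition above the mean of all tested compounds plus 3 SD, cut at about 24% in these data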
pPAFAH FP inh: pPAFAH (human) enzyme inhibition | Q13093 | recombinant pPAFAH, FP-rhodamine probe fluorescence polarization | inhibition, % at 3.39 µM | 330,000 tested, 1.5% active | AID 463082;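 active = inhibition above the mean inhibition across the screen plus 3 SD, cut at about 25% in these data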;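 also: inhibitors block binding of the rhodamine activity-based probe so polarization drops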
PAFAH2 inh: PAFAH2 (human) inhibition; Q99487; recombinant PAFAH2, FP-rhodamine activity probe, fluorescence polarization; inhibition, % at 3.39 µM; 340,000 tested, 0.99% active;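 active = inhibition above the mean over all tested compounds plus 3 SD, cut at about 30% in these data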;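 also: inhibitors block probe labeling of enzyme so polarization drops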
PAFAH1B3 inh: PAFAH1B3 (human) inhibition; Q15102; recombinant PAFAH1B3, FP-rhodamine probe, fluorescence polarization; inhibition, % at 3.39 µM; 340,000 tested, 0.28% active; AID 492972;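 active = inhibition above the screen-wide average of all tested compounds plus 3 SD, cut at about 25% in these data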
pPAFAH FP conf: confirmation of human plasma PAF acetylhydrolase (pPAFAH) inhibitors; shares compounds with pPAFAH FP inh; recombinant pPAFAH, FP-Rh probe fluorescence polarization; inhibition, % at 3.39 µM; 2,300 tested, 72% active; AID 463230;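 active = mean inhibition of the triplicate above the hit cutoff set for the earlier primary screen, cut at about 25% in these data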
Of the large screens only hits and unclear results are named; the others gave an inactive call (follow-up assays come after a bar, where shown).

CCN(CC)c1ccc(N=Cc2c(O)n(-c3ccc(Cl)cc3)c(=O)[nH]c2=O)cc1	none
c1ccc2[nH]c(CCN3CCCCC3)nc2c1	none (no result: PAFAH1B2 inh, pPAFAH FP inh, PAFAH2 inh, PAFAH1B3 inh)
O=C(c1cn(Cc2ccccc2)c2ccccc12)C1CC1	none
CCOC(=O)[C@]12Cc3c(cc(OC)c(OC)c3OC)[C@H]1N(C(C)C)C(=O)c1cc(OC)ccc12	none (no result: Rin1 Abl inh, PAFAH1B2 inh, pPAFAH FP inh, PAFAH2 inh, PAFAH1B3 inh)
CN(C)C1C(=O)C(C(N)=O)=C(O)C2(O)C(=O)C3=C(O)c4c(O)cccc4C(C)(O)C3CC12 (stereo unspecified)	pPAFAH FP inh 36.0 | pPAFAH FP conf inactive
CC(C(=O)Nc1ccc(Br)cc1C(=O)c1ccccc1)N1CCCCC1 (stereo unspecified)	eLon inh 24
CCCCn1c(C)c(C(=O)OCC)c2c(CN3CCOCC3)c(O)ccc21	none
CCOC(=O)[C@]12Cc3cc(OC)ccc3[C@H]1N(C(C)C)C(=O)c1cc(OC)ccc12	none (no result: Rin1 Abl inh, PAFAH1B2 inh, pPAFAH FP inh, PAFAH2 inh, PAFAH1B3 inh)
O=C1NC(=O)N(c2ccccc2)C(=O)/C1=C\c1ccc([N+](=O)[O-])o1	none (no result: Rin1 Abl inh, eLon inh, PAFAH1B2 inh, PAFAH2 inh, PAFAH1B3 inh)
CC(=O)NC(Cc1ccc(N(CCCl)CCCl)cc1)C(=O)O (stereo unspecified)	none
Cc1cc2c(C(C)C)c(O)c(O)c(C=O)c2c(O)c1-c1c(C)cc2c(C(C)C)c(O)c(O)c(C=O)c2c1O	Rin1 Abl inh 16 (no result: PAFAH1B2 inh, pPAFAH FP inh, PAFAH2 inh, PAFAH1B3 inh)
Cn1cc(C(=O)OCC(=O)NC2CCCCC2)c2ccccc21	pPAFAH FP inh 33, PAFAH2 inh 72
Cc1cccc(N2C(=O)NC(=O)/C(=C/c3cc4c(cc3[N+](=O)[O-])OCO4)C2=O)c1	pPAFAH FP inh 42.1 | pPAFAH FP conf inactive
Cc1ccc(S(=O)(=O)CC(=O)c2cc(C)c(OC(=O)N(C)C)c(C)c2)cc1	none
CCC(=O)c1cn(Cc2ccccc2C#N)c2ccccc12	none
COc1ccc2c(c1O)C13CCN(C)C(C2)C1CCC(=O)C3 (stereo unspecified)	none (no result: PAFAH1B2 inh, PAFAH2 inh, PAFAH1B3 inh)
O=S(=O)(NC1CCCCCCC1)OCC(Cl)(Cl)Cl	PAFAH1B2 inh 48, pPAFAH FP inh 29
CCCCCCCCN=Cc1c(O)[nH]c(=O)[nH]c1=O	pPAFAH FP inh 62.5 (no result: PAFAH1B2 inh, PAFAH2 inh, PAFAH1B3 inh) | pPAFAH FP conf inactive
O=C(N/N=C1/CN2CCC1CC2)c1cc2ccccc2cc1O	pPAFAH FP inh 40 | pPAFAH FP conf inactive
NS(=O)(=O)c1ccc(N=Nc2c(O)[nH]c(=S)[nH]c2=O)cc1	none
O=C(Cc1ccccc1)NC(Cc1ccc(Cl)cc1)C(=O)O (stereo unspecified)	PAFAH1B2 inh 38
COc1ccc(C(c2nnnn2-c2c(C)cccc2C)N2CCC3(CC2)C(=O)NCN3c2ccccc2)cc1 (stereo unspecified)	none (no result: PAFAH1B2 inh, pPAFAH FP inh, PAFAH2 inh, PAFAH1B3 inh)
CC1CCCC(NC(=O)COC(=O)Cc2ccccc2)C1C (stereo unspecified)	pPAFAH FP inh 40.1 | pPAFAH FP conf 39.5
Cc1cc(C(=O)CS(=O)(=O)c2ccccc2)cc(C)c1OC(=O)N(C)C	pPAFAH FP inh 38 | pPAFAH FP conf inactive
O=C1NCN(c2ccccc2)C12CCN(C(c1cccc3ccccc13)c1nnnn1-c1ccc3c(c1)OCCO3)CC2 (stereo unspecified)	none (no result: PAFAH1B2 inh, pPAFAH FP inh, PAFAH2 inh, PAFAH1B3 inh)
CCc1ccc(N2C(=O)NC(=O)/C(=C\C=C\c3ccco3)C2=O)cc1	none
CCCCn1nnnc1C(CCSC)N1CCC2(CC1)C(=O)NCN2c1ccccc1 (stereo unspecified)	none (no result: PAFAH1B2 inh, pPAFAH FP inh, PAFAH2 inh, PAFAH1B3 inh)
Cn1cccc1/C=C1/C(=O)NC(=S)N(Cc2ccc(F)cc2)C1=O	PAFAH1B2 inh 55, pPAFAH FP inh 61, PAFAH2 inh 44 | pPAFAH FP conf 45
CC(C)c1ccc(-n2c(O)c(/C=N/NC(=O)c3ccncc3)c(=O)[nH]c2=O)cc1	none
O=C(COC(=O)Cc1ccccc1)NNC(=O)c1ccc([N+](=O)[O-])cc1	pPAFAH FP inh 28

Screening data as filed in PubChem.
